High-throughput results deposited in PubChem by National Center for Advancing Translational Sciences (NCATS).
TRPML1 agonist = agonists of human TRPML1 channel; Q9GZU1; TRPML1-expressing cells, Ca2+ dye fluorescence, FDSS; activation, % (concentration not given with the values); 410,000 compounds, 0.12% hits; in the data active = activation above about 50%; inconclusive = mostly about 30% to 49%; also: 0% is about no effect
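Tetracycline-induced TRPML1-DL cells are seeded and incubated overnight before loading with a no-wash Ca2+ dye and quencher. Agonist activity is taken from the 110 s fluorescence read following compound pin-transfer on an FDSS, before EC80 54-4 challenge.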
TRHR enhancer = TRH receptor (human) allosteric enhancement | P34981 | TRHR cells, fluo-8 calcium fluorescence, EC20 TRH enhancement | enhancement, % at 2 µM | 360,000 compounds, 0.66% hits; in the data active = enhancement above about 30%; also: 0% is about no effect
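Enhancer read-out: after compound pinning and an initial kinetic agonist-mode read, an EC20 of TRH (10 nM final) was injected and fluo-8 calcium signal (Ex 480/Em 530) followed at 1 s/cycle for 100 cycles in TRHR-expressing cells.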
TRPV1 ag = activates the human vanilloid receptor TRPV1 | Q8NER1 | TRPV1-expressing cells, Fluo-8 calcium influx, agonist mode | activation, % at 8.33 µM | 320,000 compounds, 0.19% hits | AID 540275; in the data active = activation above about 80%; inconclusive = between about 30% and that limit; also: 0% is about no effect
Target sequence (Q8NER1 whole entry, looked up): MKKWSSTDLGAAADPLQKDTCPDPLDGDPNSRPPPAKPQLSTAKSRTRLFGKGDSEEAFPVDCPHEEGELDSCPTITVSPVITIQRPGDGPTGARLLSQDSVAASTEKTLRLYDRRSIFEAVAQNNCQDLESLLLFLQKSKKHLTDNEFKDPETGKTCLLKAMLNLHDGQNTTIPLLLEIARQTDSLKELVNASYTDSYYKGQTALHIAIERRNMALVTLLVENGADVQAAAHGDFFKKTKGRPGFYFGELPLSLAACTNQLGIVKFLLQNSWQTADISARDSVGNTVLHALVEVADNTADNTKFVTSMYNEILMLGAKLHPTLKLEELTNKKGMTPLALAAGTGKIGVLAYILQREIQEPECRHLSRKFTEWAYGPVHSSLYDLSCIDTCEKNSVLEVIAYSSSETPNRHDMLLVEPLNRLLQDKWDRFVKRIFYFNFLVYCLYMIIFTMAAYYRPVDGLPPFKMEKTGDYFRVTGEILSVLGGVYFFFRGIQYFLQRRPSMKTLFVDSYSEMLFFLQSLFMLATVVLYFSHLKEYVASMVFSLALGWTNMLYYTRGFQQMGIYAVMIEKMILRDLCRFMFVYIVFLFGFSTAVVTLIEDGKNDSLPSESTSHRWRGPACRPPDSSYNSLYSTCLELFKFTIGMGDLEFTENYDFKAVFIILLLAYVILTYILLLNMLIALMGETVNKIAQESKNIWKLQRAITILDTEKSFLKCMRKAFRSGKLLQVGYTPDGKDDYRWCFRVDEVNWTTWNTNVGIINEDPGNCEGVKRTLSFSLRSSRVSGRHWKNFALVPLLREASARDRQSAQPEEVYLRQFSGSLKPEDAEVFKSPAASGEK
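Fluo-8 calcium influx in TRPV1-expressing cells, kinetic read (ex 480/em 520 nm). Compound added and read 3 min for agonist activity, followed by capsaicin at EC20 final and 2 min further read for enhancement.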
TRHR ag = agonists of human TRH receptor. TRHR cells, calcium flux fluo-8, FDSS agonist mode. 360,000 compounds, 0.18% hits. P34981. activation, % at 2 µM; in the data active = activation above about 30%; also: 0% is about no effect
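TRHR-expressing cells, plated overnight in medium with 10% serum, were loaded with fluo-8 calcium dye at room temperature. After a 10 s baseline, library compound was pin-added and calcium release was recorded kinetically (ex 480/em 530) as agonist response.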
TRPML1 blocker = blocks the human TRPML1 channel; 390,000 compounds, 0.02% hits; AID 624415; activity change, negative = inhibition, % (no concentration beside the values); TRPML1-inducible cells, Ca2+ dye fluorescence, FDSS; stronger effect = lower value; inhibition of EC80 agonist-evoked calcium signal; Q9GZU1; in the data active = activity change below about -50%; inconclusive = between about -30% and that limit;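 also: stimulus is agonist 54-4 at its EC80 concentration; % is scaled to controls: 0 for no effect and ±100 for the full control effect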
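Tet-induced TRPML1-DL cells loaded with Ca8 no-wash calcium dye were read kinetically on FDSS. Compound addition was followed by EC80 agonist 54-4 (4 uM final); inhibition was read over 110 s.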
TRPV1 PAM = potentiators of human vanilloid receptor 1 (TRPV1). Q8NER1. TRPV1-expressing cells, Fluo-8 calcium influx, capsaicin EC20 potentiation. potentiation, % at 8.33 µM. 320,000 compounds, 0.02% hits. AID 540277; in the data active = potentiation above about 80%; inconclusive = between about 30% and that limit; also: 0% is about no effect
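TRPV1-expressing cells were cultured overnight at 35.5C and loaded with Fluo-8 calcium dye for 40 to 90 min at room temperature. After a 10 s baseline, compound was added and calcium influx was read kinetically for 3 min (ex 480/em 520 nm).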
Starred values were filed as active, the others as inactive. Compounds with a hit are over-represented: about 0.99% of the library has one in this group of screens.

How did Cc1nn(C(C)C(=O)NCCN2CCCCCC2)c(=O)c2nn(-c3ccccc3)c(C)c12 (stereo not given) do in these assays?
TRPML1 agonist: -0.4; TRHR enhancer: 30.3*; TRPV1 ag: -0.9; TRHR ag: 0.2; TRPML1 blocker: -6.5; TRPV1 PAM: -4.2

How did CSCCNC(=O)c1ccc2nc(C3CCCCC3)oc2c1 do in these assays?
TRPML1 agonist: -1.0; TRHR enhancer: 2.6; TRPV1 ag: 91.9*; TRHR ag: 0.0; TRPML1 blocker: 22.5; TRPV1 PAM: 1.1

What do the screens show for `O=C(O)CCC(=O)N1N=C(c2cccs2)CC1c1cn(-c2ccccc2)nc1-c1ccccc1` (stereo not given)?
TRPML1 agonist: -0.1; TRHR enhancer: 34.3*; TRPV1 ag: 21.5; TRHR ag: 0.2; TRPML1 blocker: -0.6; TRPV1 PAM: -4.5

How did CC(=O)NC1CCCN(O)C(=O)/C=C(\C)CCOC(=O)C(NC(C)=O)CCCN(O)C(=O)/C=C(\C)CCOC(=O)C(NC(C)=O)CCCN(O)C(=O)/C=C(\C)CCOC1=O (stereo not given) do in these assays?
TRHR enhancer: 35.6*; TRPV1 ag: -3.1; TRHR ag: 0.4; TRPV1 PAM: 6.7

What do the screens show for `COc1ccc2cc3c(N)c(C(=O)NCc4ccco4)sc3nc2c1`?
TRPML1 agonist: 0.8; TRHR enhancer: 50.7*; TRPV1 ag: 2.5; TRHR ag: 1.2; TRPML1 blocker: 1.3; TRPV1 PAM: 5.3

What do the screens show for `COc1cccc(/C=C(\CC(=O)O)c2nc3ccccc3s2)c1`?
TRPML1 agonist: 0.5; TRHR enhancer: 34.3*; TRPV1 ag: 2.9; TRHR ag: 0.4; TRPML1 blocker: -23.7; TRPV1 PAM: 10.6

Results for Nc1ccc2cccnc2c1 ?
TRPML1 agonist: 0.3

What do the screens show for `CC(C)c1ccc(N2C(=O)/C(=C/N(C)C)SC2=S)cc1`?
TRPML1 agonist: 23.3; TRHR enhancer: 14.2; TRPV1 ag: 22.9; TRHR ag: 47.1*; TRPML1 blocker: -3.8; TRPV1 PAM: -4.4

Results for CCc1ccc(C(=O)C[N+]2(C)CCOCC2)cc1 ?
TRPML1 agonist: 0.0

How did Cc1c(C)n(C(=O)CN2CCC(C)CC2)c2ccccc12 do in these assays?
TRPML1 agonist: 2.6; TRHR enhancer: 35.2*; TRPV1 ag: -1.7; TRHR ag: 0.0; TRPML1 blocker: 38.0; TRPV1 PAM: -7.5

How did O=c1[nH]cnc2c1ncn2[C@H]1C[C@H](O)[C@@H](CO)O1 do in these assays?
TRPML1 agonist: 0.0

How did O=C(Nc1ccc(Cl)cc1)c1cc2c(Cl)nc3ccccc3c2s1 do in these assays?
TRPML1 agonist: -0.1; TRHR enhancer: 48.2*; TRHR ag: 0.6; TRPML1 blocker: 17.0

Results for O=C(O)CCc1cccc2ccccc12 ?
TRPML1 agonist: -0.4

Results for Clc1ccc(/C=C/c2ccnc3ccccc23)c(Cl)c1 ?
TRPML1 agonist: -0.3

Results for CCOCCCNC(=O)c1ccc2c(=O)n(CCCOCC)c(=S)[nH]c2c1 ?
TRPML1 agonist: 0.9; TRHR enhancer: 9.0; TRPV1 ag: -0.7; TRHR ag: -0.3; TRPML1 blocker: -4.7; TRPV1 PAM: -8.1

Results for CC(C)C[C@@H](CN=[N+]=[N-])N1CCN(CCc2ccccc2)CCC1=O ?
TRPML1 agonist: -0.4

How did O=C(C[N+]1(CCO)CCOCC1)c1cccc2ccccc12 do in these assays?
TRPML1 agonist: -0.2

Results for O=c1oc2cc(O)ccc2cc1-c1nnc(Nc2ccccc2F)s1 ?
TRPML1 agonist: 70.8*; TRHR enhancer: 39.2*; TRHR ag: 187.1*; TRPML1 blocker: 2.7

How did CNc1ccc(/C=C2\C=Cc3ccccc32)cc1OC do in these assays?
TRPML1 agonist: 0.8

What do the screens show for `Cc1ccc(-n2ncc(C(=O)Nc3ccc4c(c3)OCCO4)c2C2CCN(C(=O)OC(C)(C)C)CC2)cc1`?
TRPML1 agonist: 1.7; TRHR enhancer: 31.3*; TRHR ag: 1.6; TRPML1 blocker: inconclusive

How did Cc1ccc(-n2ncc(C(=O)Nc3ccc4c(c3)OCO4)c2C2CCN(C(=O)OC(C)(C)C)CC2)cc1 do in these assays?
TRPML1 agonist: 0.2; TRHR enhancer: 3.4; TRHR ag: 0.2; TRPML1 blocker: -28.2

What do the screens show for `CCn1cnc2c(Nc3ccc(Cc4cccnc4)cc3)nc(C#N)nc21`?
TRHR enhancer: -8.3; TRHR ag: -0.6

How did CN1CCN(C(=O)CCS(=O)(=O)c2cc3c(cc2Cl)NC(=O)CO3)CC1 do in these assays?
TRPML1 agonist: 0.8; TRHR enhancer: 38.9*; TRPV1 ag: 0.6; TRHR ag: 0.0; TRPML1 blocker: -23.0; TRPV1 PAM: 13.8

Results for CN(C)c1ccc(C=O)c(Cl)c1 ?
TRPML1 agonist: -0.5

What do the screens show for `CCN(CC)c1ccc(C(=O)NNC(=O)CCl)cc1`?
TRPML1 agonist: 0.0; TRHR enhancer: 10.4; TRPV1 ag: -9.2; TRHR ag: -0.3; TRPML1 blocker: 26.8; TRPV1 PAM: 123.5*

How did CC(=O)NC1CCCc2c1cnn2-c1ccc(C(C)(C)C)cc1 (stereo not given) do in these assays?
TRPML1 agonist: -0.6; TRHR enhancer: 3.5; TRPV1 ag: inconclusive; TRHR ag: 0.3; TRPML1 blocker: -14.6; TRPV1 PAM: -9.7

Results for COc1ccccc1N1CCN(C(=O)c2cnn(-c3ccc(C)c(C)c3)c2C2CCN(C(=O)OC(C)(C)C)CC2)CC1 ?
TRPML1 agonist: 58.7*; TRHR enhancer: -6.7; TRHR ag: -1.1; TRPML1 blocker: -9.5

What do the screens show for `CCOc1ccccc1C(=O)Nc1ccc(C(=O)c2ccccc2)cc1`?
TRPML1 agonist: 2.2; TRHR enhancer: -10.6; TRPV1 ag: -1.8; TRHR ag: -1.8; TRPML1 blocker: 62.6; TRPV1 PAM: 5.8

How did COc1ccccc1NC(=O)c1sc2nc(Cc3ccccc3)cc(C(F)(F)F)c2c1N do in these assays?
TRPML1 agonist: 1.0; TRHR enhancer: 7.4; TRPV1 ag: 1.4; TRHR ag: 3.5; TRPML1 blocker: -2.9; TRPV1 PAM: 12.5

Results for Cc1[nH]c2ccccc2c1/C=N/Nc1ccc([N+](=O)[O-])cc1 ?
TRPML1 agonist: 18.6; TRHR enhancer: 8.5; TRPV1 ag: 9.7; TRHR ag: 37.6*; TRPML1 blocker: 7.6; TRPV1 PAM: -3.0

What do the screens show for `CC(C)Oc1ccc(-c2nc(-c3cccnc3)no2)cc1`?
TRPML1 agonist: -0.8
